Assay outcomes: PubChem, National Center for Advancing Translational Sciences (NCATS)
Shiga inhibitor – inhibitors of Shiga toxin in Vero cells | inhibition, % at 38.7 µM | AID 2315 | 9.2% of 290,000 active | Vero cells, Shiga toxin protein synthesis inhibition reporter; in the data active means inhibition mostly above about 28%, no sharp cut-off; inactive means mostly below about 43%; further: 0% is about no effect
NS1 inh – blocks influenza NS1 protein function; Potency, µM (series often up to 46.1 µM), inactives show top-dose activity, positive = more growth; 0.4% of 270,000 active; AID 2326; calls by dose curve; further: potency means the concentration at half of the fitted maximal effect; actives are rising curves; nearly all actives have a fitted effect of over 50% in size
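Compounds were scored for reversing the slow growth caused by influenza A NS1 in S. cerevisiae, measured by optical density at 600 nm. Assay medium contained 2% galactose at pH 6.0; NS1-free yeast of the same strain were the positive control.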
SARS PLP yeast – SARS-CoV PLP inhibition in yeast; S. cerevisiae expressing SARS-CoV PLpro, growth rescue; Potency, µM (highest dose often 32.9 µM), without a hit: top-dose activity, positive = growth rescue, usual class: activators; 0.19% of 330,000 active; AID 485353; calls by dose curve; further: potency means the concentration at half of the fitted maximal effect; 0% is about no effect; nearly all actives have a fitted effect of over 55% in size
Cycloheximide cs – counter-screen hit for Shiga toxin inhibitors, cycloheximide. cell reporter, cycloheximide protein synthesis inhibition counterscreen. max response, %. 12% of 300,000 active; in the data active means max response mostly above about 13%, no sharp cut-off; inactive means mostly below about 14%; further: read at 38.3 µM for the half of the compounds with a filed dose; 0% is about no effect
Pf growth 48h – P. falciparum growth inhibition at 48 hours (one generation); P. falciparum luciferase growth in erythrocytes, 48 h; Potency, µM (titrated, usually from 28.7 µM), for the others: at the highest dose activity change, negative = inhibition, actives largely listed as inhibitors; 5.9% of 310,000 active; further: potency means the concentration at half of the fitted maximal effect; on the % scale 0 is the no-effect control and ±100 the full control effect
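Erythrocytes infected with P. falciparum carrying an integrated firefly luciferase reporter (2% hematocrit, 0.1% parasitemia final) were exposed to compounds in RPMI 1640 with 0.5% Albumax at 37 C, 5% CO2. Growth inhibition was scored as reduced luminescence.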
Pf growth 96h – P. falciparum growth inhibition at 96 hour, primary screen for plastid delayed-death inhibitors. 6.9% of 320,000 active. Potency, µM (titrated, usually from 28.7 µM), inactives show at the top dose activity change, negative = inhibition, usual class: inhibitors. P. falciparum luciferase reporter growth, 96 h; further: potency means the concentration at half of the fitted maximal effect; on the % scale 0 is the no-effect control and ±100 the full control effect
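Compounds incubated with erythrocytes infected by luciferase-expressing P. falciparum (2% hematocrit, 0.05% parasitemia final) for 96 hours, 37 C in 5% CO2. Growth inhibition scored as decreased luciferase luminescence.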
* = called active by the depositor; u = inconclusive; x = not tested or not shown; + = active, no number; ! = not confirmed by another sample. Hits are enriched below; roughly 21% of the tested compounds scored in any of these assays. Unless noted, the call rests on the fitted dose curve; in most records, active means well fitted inhibition curve with a large enough effect; inconclusive means small, poorly fitted or top-dose-only effect, or another doubt; inactive means no such curve, though single readings can be large or run the other way.

SMILES	Shiga inhibitor	NS1 inh	SARS PLP yeast	Cycloheximide cs	Pf growth 48h	Pf growth 96h
Cc1cccc(C)c1NC(=S)N(Cc1cccs1)C1CCCC1	-4	x	-1%	3	13%	u
NC(=NCc1ccco1)NC(=O)c1ccccc1	21*	0%	-4%	27*	46%	6%
COc1ccc(OCC(=O)NNC(=O)c2cccc(S(=O)(=O)N(C)C)c2)cc1	-9	-4%	-6%	-2	-3%	42%
CC(Sc1nnnn1-c1ccccc1)C(=O)Nc1ccccc1-c1ccccc1 (stereo not given)	-10	u	5%	-1	u	2.9µM*
O=C(NNC(=O)c1ccc2c(c1)OCO2)NC1CCCCC1	-6	7%	6%	-5	21%	42%
Cc1[nH]c(/C=C2/C(=O)Nc3ccc(S(=O)(=O)Cc4c(Cl)cccc4Cl)cc32)c(C)c1C(=O)N1CCCC1CN1CCCC1 (stereo not given)	-22	x	x	-12	x	x
CNC(=O)c1sc2nc(-c3ccc(OC)cc3)cn2c1C	146*	-99%	-11%	86*	x	7%
CN([C@@H](C(=O)OC(C)(C)C)c1ccccc1)S(=O)(=O)c1cccc(S(=O)(=O)N(C)[C@@H](C(=O)OC(C)(C)C)c2ccccc2)c1	-2	4%	4%	-2	u	2.1µM*
O=C(CN1CCOCC1)NCCc1ccccc1	-15	3%	-7%	-2	8%	10µM*
CCCc1c(OCCCCc2nn[nH]n2)ccc(C(C)=O)c1O	-11	3%	-3%	-3	u	11µM*!
COC(=O)c1ccc(N)c(N=CC2=C(O)CC(C)(C)CC2=O)c1	19*	26%	25%	50*	25%	62%
N/C(=N\OC(=O)COc1ccccc1Cl)c1ccc(Cl)cc1	+	-3%	-20%	15*	8%	u
NC(=O)c1ccccc1NC(=O)Nc1cccc2ccccc12	15	x	0%	36*	u	-7%
Cc1ccc(F)cc1NC(=O)N1CCN(c2ccnc3cc(Cl)ccc23)CC1	1	-7%	-5%	-1	u	6.6µM*
O=C(N/N=C/c1cc(Br)c(O)c(Br)c1O)c1ccc2c(c1)OCCO2	73*	-25%	u	29*	u	-14%
COc1ccc(S(=O)(=O)CCc2nc3ccccc3s2)cc1	12	-14%	-1%	-2	x	3%
CC/C(O)=C1\C(=O)CC(c2ccccc2)CC1=NC(C)C (stereo not given)	-8	18%	-12%	-1	u	u
O=C(CNC(=O)c1cc2ccccc2o1)NCc1cccs1	13	9%	5%	-2	-5%	28%
COc1ccc(S(=O)(=O)N2CCN(CC(=O)c3ccc(O)c(O)c3)CC2)cc1	-8	-8%	-5%	-1	-3%	15µM*
Cc1ccc(-c2nnn(CC(=O)N3CCCCC3)n2)cc1	x	-9%	0%	19*	0%	8%
Cc1ccc(C)c(N2CCN(C3CCCC(C)C3)CC2)c1 (stereo not given)	-8	-1%	1%	-1	u	u
CCOc1ccc(C(=O)Nc2nc3ccccc3[nH]2)cc1OCC	105*	x	1%	51*	u	u
O=S(=O)(c1ccc(Br)cc1)N1CCCC1c1nc2ccccc2s1 (stereo not given)	2	-6%	-6%	-1	10µM*	u
CCCCCCCCCCSc1n[nH]c(N)n1	46	-44%	-101%	6	23%	0%
O=C(Nc1ccc(C(F)(F)F)cc1)C(Cc1ccccc1)n1cccc1 (stereo not given)	8	x	x	-2	x	x
Cc1cc(Cl)ccc1OC(C)C(=O)OCC(=O)Nc1ccc2[nH]c(=O)[nH]c2c1 (stereo not given)	x	x	-5%	x	3%	-3%
COC(=O)c1sc(NC(=O)c2ccncc2)nc1C	9	-41%	-9%	5	50%	4%
O=C(COc1ccc(Cl)cc1Br)NC(=O)NC1CCCC1	x	x	-3%	x	51%	59%
O=C1CN(C(=O)c2c(F)cccc2F)C(c2ccc(F)cc2)c2cc(F)ccc2N1 (stereo not given)	-13	0%	1%	-2	u	-15%
O=C(Cc1sc(-c2ccccc2)nc1-c1ccccc1)Nc1ccccc1	-16	-1%	2%	-2	u	x
